Assay outcomes deposited in PubChem BioAssay by several laboratories.
MITF TRPM1 inh: inhibitors of MITF-dependent TRPM1 promoter reporter, primary screen, cell-based, SK-MEL-5, single point, luciferase; SK-MEL-5 TRPM1 promoter luciferase, 24 h; inhibition, % at 12.5 µM; actives 0.83% (n = 330,000);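 active means mean inhibition across replicates of 60% or more, whatever share of single replicates reaches that level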
HIF-2a block: HIF-2a reporter inhibitors, primary screen, luminescence, 786-0 RCC cells; AID 624352, 2012; inhibition, % at 18.8 µM; 786-0 RCC cells HIF-2a reporter, luciferase luminescence, overnight; actives 0.72% (n = 360,000);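 active means inhibition of the luminescence signal of 40% or more relative to plate controls, in a single-dose primary screen at 18.75 µM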
CF NFkB block: inhibitors of PAF-induced NF-kB signaling, primary screen, cell-based, GFP fluorescence, uHTS. AID 588850, 2011. actives 0.86% (n = 360,000). inhibition, % at 5 µM. KKLEB NF-kB-GFP reporter, GFP fluorescence overnight;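 active means at least 50% inhibition at 5 µM, scaled per plate between neutral and stimulator controls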;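 further: PAF is a Pseudomonas aeruginosa culture filtrate used as stimulus; plate controls were PAF-stimulated DMSO wells for no effect and unstimulated DMSO wells for full effect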
KKLEB cytotox: cytotoxicity in KKLEB CF airway cells, primary screen, cytotoxicity control for CF NF-kB inhibitor project, cell-based, uHTS, fluorescence assay plates; KKLEB CF airway cells viability, ATPlite luminescence, overnight; stronger effect = lower value; cells stimulated with P. aeruginosa culture filtrate; AID 602141, 2011; activity change (cytotoxicity), % at 5 µM; actives 0.36% (n = 360,000);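 active means corrected activity change at or below -50% at 5 µM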
Peg3 prom inh-1: Peg3 promoter-driven luciferase inhibitors, primary screen, cell-based, HeLa, luciferase luminescence. HeLa PEG-Prom luciferase reporter, overnight. inhibition, % at 20 µM. actives 1.7% (n = 360,000);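 active means inhibition of at least 50% at 20 µM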
Shn3 inh set2: reduction of Shn3 3'UTR firefly luciferase signal, primary screen, Schnurri-3 inhibitor project, cell-based, Clone20 osteoblasts, set 2 | Clone20 osteoblast Shn3 3'UTR firefly luciferase, 24 h | inhibition, % at 12.5 µM | actives 0.52% (n = 360,000);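 active means mean inhibition of at least 75% with every replicate also reaching 75%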;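 further: 0% = median of neutral control wells and 100% = pilot-screen positive control compound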
Peg3 prom inh-2: Peg3 promoter reporter inhibitors, retest, confirmation, cell-based, HeLa, luciferase reporter, single concentration | shares compounds with Peg3 prom inh-1 | HeLa PEG-Prom luciferase reporter, luminescence, overnight | inhibition, % at 20 µM | actives 84% (n = 1,300) | AID 602417, 2012;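 active means at 20 µM dose, 40% or more inhibition averaged across four replicates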
CF NFkB inh conf: inhibitors of PAF-induced NF-kB signaling, retest, confirmation, cell-based, GFP fluorescence, single concentration. actives 64% (n = 1,300). AID 602472, 2012. inhibition, % at 5 µM. KKLEB CF airway cells, overnight. shares compounds with CF NFkB block; in the data active means inhibition above about 40%;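 further: stimulus PAF is a Pseudomonas aeruginosa filtrate and not platelet activating factor; plate controls were DMSO wells with stimulus for no effect and unstimulated DMSO wells for full effect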
Mdm2 MdmX conf: retested Mdm2-MdmX interaction blockers, confirmation, cell-based, luminescence, single concentration, set 2; inhibition, % at 8 µM; SaOS-2 split-luciferase Mdm2/MdmX complementation; AID 504601, 2011; actives 99% (n = 740); shares compounds with HIF-2a block;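 active means mean inhibition of the luminescence signal across two replicates at or above 26 percent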
Target sequence (O15151 whole entry, looked up): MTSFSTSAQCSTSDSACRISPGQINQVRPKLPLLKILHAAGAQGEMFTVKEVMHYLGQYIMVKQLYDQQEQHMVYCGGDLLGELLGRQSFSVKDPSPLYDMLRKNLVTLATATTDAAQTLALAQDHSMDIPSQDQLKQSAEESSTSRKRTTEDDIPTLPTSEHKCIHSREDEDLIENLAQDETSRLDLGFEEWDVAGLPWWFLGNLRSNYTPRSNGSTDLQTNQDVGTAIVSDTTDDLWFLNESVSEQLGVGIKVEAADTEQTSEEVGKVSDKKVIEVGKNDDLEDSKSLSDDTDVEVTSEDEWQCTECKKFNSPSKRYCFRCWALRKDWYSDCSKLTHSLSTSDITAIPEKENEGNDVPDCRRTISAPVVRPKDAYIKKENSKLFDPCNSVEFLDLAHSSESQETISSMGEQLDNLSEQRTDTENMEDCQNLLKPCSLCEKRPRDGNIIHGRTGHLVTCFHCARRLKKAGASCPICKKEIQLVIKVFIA
Target sequence (Q00987 whole entry, looked up): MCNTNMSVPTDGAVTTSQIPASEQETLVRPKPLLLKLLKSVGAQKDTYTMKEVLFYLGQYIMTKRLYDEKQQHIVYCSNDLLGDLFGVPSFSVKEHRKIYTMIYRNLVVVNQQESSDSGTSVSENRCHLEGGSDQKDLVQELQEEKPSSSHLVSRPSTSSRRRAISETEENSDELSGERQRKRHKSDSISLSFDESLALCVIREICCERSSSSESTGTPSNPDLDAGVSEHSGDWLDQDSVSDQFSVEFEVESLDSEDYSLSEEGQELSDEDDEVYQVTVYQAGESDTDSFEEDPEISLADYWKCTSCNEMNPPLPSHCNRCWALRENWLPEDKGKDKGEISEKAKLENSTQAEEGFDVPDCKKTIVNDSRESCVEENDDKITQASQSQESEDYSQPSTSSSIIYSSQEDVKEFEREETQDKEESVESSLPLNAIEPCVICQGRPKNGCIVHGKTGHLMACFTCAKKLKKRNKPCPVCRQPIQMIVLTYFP
HIF-2a conf: HIF-2a reporter inhibitor retest, confirmation, luminescence, 786-0 RCC cells | shares compounds with HIF-2a block | HIF-2a luciferase reporter luminescence, overnight | inhibition, % at 18.8 µM | actives 56% (n = 1,800);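 active means mean inhibition across four replicates of at least 40 percent at the single tested concentration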
HIF-1a cs: HIF-1a luciferase reporter signal reduction – MiaPaCa-2 cells, single concentration, counter-screen for HIF-2a inhibitor project, confirmation; shares compounds with HIF-2a block; MiaPaCa-2 HIF-1a luciferase reporter, desferoxamine, overnight; inhibition, % at 18.8 µM; actives 72% (n = 1,800); AID 651589, 2012;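 active means mean inhibition of the reporter signal across four replicates at the single tested dose of 50% or more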
Numbers without * were called inactive; / = no result given. Compounds with a hit are over-represented: about 2.7% of the library has one in this group of screens.

SMILES	MITF TRPM1 inh	HIF-2a block	CF NFkB block	KKLEB cytotox	Peg3 prom inh-1	Shn3 inh set2	Peg3 prom inh-2	HIF-2a conf	HIF-1a cs	others
CC1=CC2OC3CC4OC(=O)C=CC=CC(C(C)O)OCC(O)C(C)CC(=O)OCC2(CC1O)C4(C)C31CO1 (configuration not stated)	90*	76*	86*	-52*	96*	93*	98*	73*	105*
COC(=O)C1=C(c2ccc(OCc3ccccc3)cc2)C[C@@H]2CC[C@H]1N2C	/	-3	9	-8	13	4	/	/	/
CC1=CC2/C=C(\C)CCC(O)C(O)/C=C/C(=O)C23C(=O)NC(CC(C)C)C3C1C (configuration not stated)	97*	93*	92*	-64*	108*	99*	98*	99*	102*	Mdm2 MdmX conf=103*
C[C@@H]1O[C@@H](O[C@@H]2C=C3CCC4C(CC[C@]5(C)[C@@H](c6ccc(=O)oc6)CC[C@]45O)[C@@]3(C)CC2)[C@H](O)[C@H](O)[C@H]1O (some centres not stated)	82*	90*	88*	-62*	95*	-2	97*	43*	105*	Mdm2 MdmX conf=87*
Cc1ccccc1CN1Cc2cnnn2-c2ccccc2C1C#N (configuration not stated)	98*	92*	38	-11	95*	-9	98*	97*	107*
COc1ccc(CC(=O)C2C(=O)N(C)c3ccccc32)cc1OC (configuration not stated)	-16	2	-2	-6	15	-20	/	/	/
CN1C(=O)C[N+]([O-])=C(c2ccccc2)c2cc(Cl)ccc21	6	13	-7	23	6	19	/	/	/
CC(=O)OC(C)(C)/C=C/C(=O)C(C)(O)C1[C@H](O)C[C@@]2(C)C3CC=C4C(CC[C@@H](O)C4(C)C)[C@]3(CO)C(=O)C[C@]12C (some centres not stated)	85*	72*	91*	-92*	84*	70	87*	73*	105*
COc1ccc2[nH]c(C)c(CCNCc3cccnc3)c2c1	14	8	-5	-2	11	8	/	/	/
COc1cc2nc(CN3CC=C(c4ccccc4)CC3)[nH]c(=O)c2cc1OC	1	-210	69*	-7	102*	-72	94*	/	/
CCC(=O)c1cn(Cc2ccc(C#N)cc2)c2ccccc12	-9	13	3	-8	10	10	/	/	/
Nc1cc(C(=O)Nc2ccccc2F)ccc1N1CC2CC(C1)c1cccc(=O)n1C2 (configuration not stated)	/	-35	-42	0	-28	0	/	/	/
